# Laboratory results: PubChem BioAssay (NCATS)
# Results filed as inconclusive are left out. Activity calls are given as the source filed them. Calls follow the shape of the dose curve; as a rule, active = well fitted curve in the direction sought with a large enough effect; inconclusive = small, poorly fitted or top-dose-only effect, or another doubt; inactive = no such curve, though single readings can be large; an effect the other way counts as inactive or inconclusive.
# Molecular target: Rap guanine nucleotide exchange factor 3 (Homo sapiens) (UniProt O95398)
# Assay: Confirmatory qHTS for antagonist of cAMP-regulated guanine nucleotide exchange factor 3 (EPAC1) (AID 1645880); also: nearly all actives have a fitted effect of over 55% in size; also: potency is read from the fitted curve at half-maximal effect;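 as to activity, negative = inhibition: plate controls were DMSO only for no effect and full effect of the ATA control for full effect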
# Settings: EPAC1 Rap1B-BODIPY-GDP exchange, fluorescence; series mostly up to 115 µM; activity, negative = inhibition: at the top concentration
# Outline: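 Released BODIPY-GDP fluoresces less than Rap1-bound BODIPY-GDP; the signal is followed at 480/540 nm at 5-min intervals over 30 min, after 5 min at room temperature. Reactions contain 100 nM EPAC1, 250 nM RAP1B-BODIPY-GDP and 50 uM GDP; results are normalized to ATA and DMSO.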
# Rap guanine nucleotide exchange factor 3 (Homo sapiens), sequence (O95398 whole entry, looked up): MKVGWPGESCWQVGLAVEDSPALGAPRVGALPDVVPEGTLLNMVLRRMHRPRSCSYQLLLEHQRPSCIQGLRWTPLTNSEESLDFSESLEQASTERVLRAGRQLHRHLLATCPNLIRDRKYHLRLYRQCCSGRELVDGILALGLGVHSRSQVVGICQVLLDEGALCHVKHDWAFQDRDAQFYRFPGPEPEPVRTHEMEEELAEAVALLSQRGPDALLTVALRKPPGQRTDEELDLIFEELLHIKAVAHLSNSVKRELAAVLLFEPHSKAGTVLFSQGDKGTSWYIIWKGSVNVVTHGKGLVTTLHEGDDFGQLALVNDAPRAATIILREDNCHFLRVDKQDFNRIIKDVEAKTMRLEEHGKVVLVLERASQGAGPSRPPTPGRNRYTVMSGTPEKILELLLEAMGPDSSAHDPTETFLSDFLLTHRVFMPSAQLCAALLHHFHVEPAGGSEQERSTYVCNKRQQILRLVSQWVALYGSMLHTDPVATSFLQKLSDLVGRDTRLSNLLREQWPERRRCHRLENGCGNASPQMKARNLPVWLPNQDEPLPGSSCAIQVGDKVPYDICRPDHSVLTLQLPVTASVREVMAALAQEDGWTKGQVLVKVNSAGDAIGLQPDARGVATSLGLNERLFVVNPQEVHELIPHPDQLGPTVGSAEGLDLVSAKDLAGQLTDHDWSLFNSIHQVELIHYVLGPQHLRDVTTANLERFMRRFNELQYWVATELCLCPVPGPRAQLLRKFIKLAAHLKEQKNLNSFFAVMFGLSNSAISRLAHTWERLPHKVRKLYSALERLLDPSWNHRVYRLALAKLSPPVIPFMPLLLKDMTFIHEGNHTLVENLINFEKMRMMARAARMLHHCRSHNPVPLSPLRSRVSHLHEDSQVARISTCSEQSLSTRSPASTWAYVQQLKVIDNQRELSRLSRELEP
SMILES,"activity, negative = inhibition",Potency
CCCCN(Cc1ccc(C(=O)N[C@H](C(=O)O)C(C)C)cc1)C(=O)C(c1ccccc1)c1ccccc1,-9.37% (inactive),–
CN(C)CCNC(=O)c1cccc(-c2cnc3c(NC=O)cc(-c4cccc(C(F)(F)F)c4)cn23)c1,-30.1% (inactive),–
C=CCn1c(N)c(S(=O)(=O)c2cccs2)c2nc3ccccc3nc21,–,33.8 µM (active)
CCOC(=O)c1cc2c(=O)n3ccccc3nc2n(Cc2ccco2)c1=NC(=O)c1ccc(Br)cc1,–,75.7 µM (active)
COc1ccc(OC)c2c(/C=C/c3c(C)[nH]c4ccccc34)ccnc12,-14.6% (inactive),–
CC(c1ccc(N(C)C)cc1)c1ccnc2ccccc12 (stereo not given),-8.21% (inactive),–
C/C(CC(=O)Nc1ccc2ccccc2c1)=N\NC(=O)c1cnccn1,-16% (inactive),–
C1=Cc2ccccc2/C1=C\c1ccc2c(c1)OCO2,-10.7% (inactive),–
c1ccc2c(N3CCCCCC3)nc(CN3CCCCC3c3nccs3)nc2c1 (stereo not given),-10.4% (inactive),–
COc1ccc(Cl)cc1N(C)C(=O)Cc1noc2ccc(C)cc12,-17% (inactive),–
C#C[C@]1(OC(C)=O)CCC2C3CCC4=CC(=O)CC[C@@H]4C3CC[C@@]21C (stereo not given in full),-15% (inactive),–
COCCN(CCOC)c1nc(-c2ccccc2)nc2ccccc12,-24.8% (inactive),–
COc1cc(CCN(C(=O)c2cccc(S(C)(=O)=O)c2)C(CCc2ccccc2)c2nc3ccccc3[nH]2)cc(OC)c1 (stereo not given),-61.2% (inactive),–
CC(C)C[C@@H](COc1ccccc1)N1CCN(Cc2ccccc2)CCC1=O,-17.2% (inactive),–
COc1cccc(CN(C)C(=O)c2cnn(-c3ncc4c(n3)-c3ccccc3CCC4)c2C)c1,-18.3% (inactive),–
CCN(CCn1cccn1)Cc1c(C(=O)N2CCCCCCC2)nc2ccc(Cl)cn12,-23.5% (inactive),–
CC[C@H]1c2[nH]c3ccc(C(C)C)cc3c2[C@@H]2CCN3C(=O)CCC[C@H]1[C@H]23,-11.1% (inactive),–
CC(=O)Nc1ccc(SC[C@H](C)CN2CC[C@H](C(C)(C)C)CCC2=O)cc1,-19.7% (inactive),–
COc1ccc(C2CN=NC23CCc2ccccc2C3=O)cc1 (stereo not given),-19.1% (inactive),–
Cc1cccc(C)c1OCC(=O)N(Cc1ccco1)Cc1ccco1,-37% (inactive),–

SMILES,"activity, negative = inhibition",Potency
CCCCN(C(=O)c1cccc2c(=O)c(C)c(-c3ccccc3)oc12)c1ccccc1,-16.1% (inactive),–
Cc1c(C(=O)N2c3ccccc3CC2C)oc2ccccc12 (stereo not given),-20.2% (inactive),–
NC(=O)Nc1ccc(/C=C2\C=Cc3ccccc32)cc1,-17.9% (inactive),–
Cc1[nH]c2ccccc2c1/C=C/c1ccnc2ccccc12,-12.4% (inactive),–
COc1cc2c3nnc(-c4ccccc4)c-3cn(Cc3ccc(F)cc3)c2cc1OC,-27.3% (inactive),–
Cc1cc(-c2cc(F)cc3c2OC(CNC(=O)CCn2cncn2)C3)ccc1F (stereo not given),-8.95% (inactive),–
CCCCOC(=O)Nc1ccc(S(=O)(=O)Nc2nccs2)cc1,-25.9% (inactive),–
COc1ccc(S(=O)(=O)N2CCCCCC2)cc1C(=O)N1CCCC(C(F)(F)F)C1 (stereo not given),-16.1% (inactive),–
C=CCOc1ccc(Br)cc1/C=C1/SC(=Nc2ccc(C(=O)O)cc2)NC1=O,–,30.1 µM (active)
O=C(C[n+]1cccc2cc(Cl)ccc21)c1ccc(Br)cc1,-18% (inactive),–
CCCCN(C(=O)CSc1n[nH]c(-c2ccc(C)cc2)n1)c1c(N)n(CCCC)c(=O)[nH]c1=O,-28.2% (inactive),–
O=c1c2ccccc2oc2ccc(Oc3ccccc3)cc12,-13.3% (inactive),–
Cc1ccc(C)c(N2CCN(C(=O)CCc3nc(-c4ccc(Cl)cc4)no3)CC2)c1,-29% (inactive),–
COc1cc(-c2noc(C)c2-c2ccc3[nH]ccc3c2)cc(OC)c1OC,-17.5% (inactive),–
COc1cc(/C=N/NC(=O)c2ccccc2)ccc1O,-12.8% (inactive),–
COc1cccc(OC)c1C(=O)Nc1ccccc1Sc1ccccc1,-34.7% (inactive),–
Cn1cccc1-c1cc(C(=O)N/N=C/c2ccc(F)cc2)[nH]n1,-15.8% (inactive),–
Cc1cc(N(C)C)cc(C)c1/C=C/c1ccnc2ccccc12,-14.9% (inactive),–
COc1ccc(C(=O)c2ccc(Br)cc2)c2ccccc12,-25.2% (inactive),–
CC1Sc2ccc(C(=O)OCc3ccccc3Cl)cc2NC1=O (stereo not given),-21.6% (inactive),–

# Molecular target: Rap guanine nucleotide exchange factor 3 (Homo sapiens) (UniProt O95398)
# Assay: Confirmatory qHTS for agonist of cAMP-regulated guanine nucleotide exchange factor 3 (EPAC1) (AID 1645881);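 also: EPAC1 catalysed release of BODIPY-GDP from Rap1B seen as fluorescence loss; 100% = effect of cAMP agonist control; nearly all actives have a fitted effect of over 75% in size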
# Settings: EPAC1 Rap1B BODIPY-GDP exchange fluorescence; series mostly up to 154 µM; activation: at the top concentration
row,SMILES,activation
1,CCCCN(Cc1ccc(C(=O)N[C@H](C(=O)O)C(C)C)cc1)C(=O)C(c1ccccc1)c1ccccc1,1.12% (inactive)
2,CN(C)CCNC(=O)c1cccc(-c2cnc3c(NC=O)cc(-c4cccc(C(F)(F)F)c4)cn23)c1,8.67% (inactive)
3,C=CCn1c(N)c(S(=O)(=O)c2cccs2)c2nc3ccccc3nc21,5.54% (inactive)
4,CCOC(=O)c1cc2c(=O)n3ccccc3nc2n(Cc2ccco2)c1=NC(=O)c1ccc(Br)cc1,-0.271% (inactive)
5,COc1ccc(OC)c2c(/C=C/c3c(C)[nH]c4ccccc34)ccnc12,-0.113% (inactive)
6,CC(c1ccc(N(C)C)cc1)c1ccnc2ccccc12 (stereo not given),-0.777% (inactive)
7,C/C(CC(=O)Nc1ccc2ccccc2c1)=N\NC(=O)c1cnccn1,4.49% (inactive)
8,C1=Cc2ccccc2/C1=C\c1ccc2c(c1)OCO2,-7.19% (inactive)
9,c1ccc2c(N3CCCCCC3)nc(CN3CCCCC3c3nccs3)nc2c1 (stereo not given),-5.53% (inactive)
10,COc1ccc(Cl)cc1N(C)C(=O)Cc1noc2ccc(C)cc12,15.2% (inactive)
11,C#C[C@]1(OC(C)=O)CCC2C3CCC4=CC(=O)CC[C@@H]4C3CC[C@@]21C (stereo not given in full),-6.37% (inactive)
12,COCCN(CCOC)c1nc(-c2ccccc2)nc2ccccc12,16.5% (inactive)
13,COc1cc(CCN(C(=O)c2cccc(S(C)(=O)=O)c2)C(CCc2ccccc2)c2nc3ccccc3[nH]2)cc(OC)c1 (stereo not given),6.57% (inactive)
14,CC(C)C[C@@H](COc1ccccc1)N1CCN(Cc2ccccc2)CCC1=O,11.8% (inactive)
15,COc1cccc(CN(C)C(=O)c2cnn(-c3ncc4c(n3)-c3ccccc3CCC4)c2C)c1,3.96% (inactive)
16,CCN(CCn1cccn1)Cc1c(C(=O)N2CCCCCCC2)nc2ccc(Cl)cn12,1.82% (inactive)
17,CC[C@H]1c2[nH]c3ccc(C(C)C)cc3c2[C@@H]2CCN3C(=O)CCC[C@H]1[C@H]23,-6.28% (inactive)
18,CC(=O)Nc1ccc(SC[C@H](C)CN2CC[C@H](C(C)(C)C)CCC2=O)cc1,8.55% (inactive)
19,COc1ccc(C2CN=NC23CCc2ccccc2C3=O)cc1 (stereo not given),10.9% (inactive)
20,Cc1cccc(C)c1OCC(=O)N(Cc1ccco1)Cc1ccco1,10.8% (inactive)

row,SMILES,activation
1,CCCCN(C(=O)c1cccc2c(=O)c(C)c(-c3ccccc3)oc12)c1ccccc1,5.76% (inactive)
2,Cc1c(C(=O)N2c3ccccc3CC2C)oc2ccccc12 (stereo not given),15.5% (inactive)
3,NC(=O)Nc1ccc(/C=C2\C=Cc3ccccc32)cc1,6.02% (inactive)
4,Cc1[nH]c2ccccc2c1/C=C/c1ccnc2ccccc12,3.93% (inactive)
5,COc1cc2c3nnc(-c4ccccc4)c-3cn(Cc3ccc(F)cc3)c2cc1OC,18.8% (inactive)
6,Cc1cc(-c2cc(F)cc3c2OC(CNC(=O)CCn2cncn2)C3)ccc1F (stereo not given),0.587% (inactive)
7,CCCCOC(=O)Nc1ccc(S(=O)(=O)Nc2nccs2)cc1,12.1% (inactive)
8,COc1ccc(S(=O)(=O)N2CCCCCC2)cc1C(=O)N1CCCC(C(F)(F)F)C1 (stereo not given),-3.57% (inactive)
9,C=CCOc1ccc(Br)cc1/C=C1/SC(=Nc2ccc(C(=O)O)cc2)NC1=O,-2.96% (inactive)
10,O=C(C[n+]1cccc2cc(Cl)ccc21)c1ccc(Br)cc1,-8.04% (inactive)
11,CCCCN(C(=O)CSc1n[nH]c(-c2ccc(C)cc2)n1)c1c(N)n(CCCC)c(=O)[nH]c1=O,-2.79% (inactive)
12,O=c1c2ccccc2oc2ccc(Oc3ccccc3)cc12,8.55% (inactive)
13,Cc1ccc(C)c(N2CCN(C(=O)CCc3nc(-c4ccc(Cl)cc4)no3)CC2)c1,2.15% (inactive)
14,COc1cc(-c2noc(C)c2-c2ccc3[nH]ccc3c2)cc(OC)c1OC,3.03% (inactive)
15,COc1cc(/C=N/NC(=O)c2ccccc2)ccc1O,7.26% (inactive)
16,COc1cccc(OC)c1C(=O)Nc1ccccc1Sc1ccccc1,-6.53% (inactive)
17,Cn1cccc1-c1cc(C(=O)N/N=C/c2ccc(F)cc2)[nH]n1,6.01% (inactive)
18,Cc1cc(N(C)C)cc(C)c1/C=C/c1ccnc2ccccc12,17.8% (inactive)
19,COc1ccc(C(=O)c2ccc(Br)cc2)c2ccccc12,13% (inactive)
20,CC1Sc2ccc(C(=O)OCc3ccccc3Cl)cc2NC1=O (stereo not given),7.03% (inactive)
